Where a chain is given by its changes, count along the chain named.

Test in all cases: PBM; 200 nM protein, PBS
Holding throughout (settings): dsDNA, one strand shown

Assay [1] addresses SHOX (Homo sapiens, UniProt O15266 103-189).
Assay [2] concerns the target HOXA2 (Homo sapiens, UniProt O43364 129-215, R185T).
Assay [3] addresses SHOX (Homo sapiens, UniProt O15266 103-189, R173C).
In assay [4] the target is HOXA2 (Homo sapiens, UniProt O43364 129-215, R185K).
The target of assay [5] is HOXA2 (Homo sapiens, UniProt O43364 129-215, Y150S).
Chain of HOXA2 (Homo sapiens, UniProt O43364 129-215, Y150S) (O43364 129-215 Y150S): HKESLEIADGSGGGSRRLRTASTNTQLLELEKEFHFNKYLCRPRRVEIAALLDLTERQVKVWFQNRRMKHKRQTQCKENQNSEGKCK
In assay [6] the target is HOXA2 (Homo sapiens, UniProt O43364 129-215).
Chain of HOXA2 (Homo sapiens, UniProt O43364 129-215) (O43364 129-215): as the sequence (O43364 129-215 Y150S) above, with S22Y counted along it
Assay [7] deals with HOXC10 (Homo sapiens, UniProt Q9NYD6 254-340).
Chain of HOXC10 (Homo sapiens, UniProt Q9NYD6 254-340) (Q9NYD6 254-340): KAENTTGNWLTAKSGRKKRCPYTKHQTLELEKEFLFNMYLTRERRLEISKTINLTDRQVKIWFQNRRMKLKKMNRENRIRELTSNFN
The target in assay [8] is HOXC10 (Homo sapiens, UniProt Q9NYD6 254-340, K271E).
Chain of HOXC10 (Homo sapiens, UniProt Q9NYD6 254-340, K271E) (Q9NYD6 254-340 K271E): as the sequence (Q9NYD6 254-340) above, with K18E counted along it
In assay [9] the target is T1, PAX4 (Homo sapiens, UniProt O43316 9-242, R200K).
T1 sequence: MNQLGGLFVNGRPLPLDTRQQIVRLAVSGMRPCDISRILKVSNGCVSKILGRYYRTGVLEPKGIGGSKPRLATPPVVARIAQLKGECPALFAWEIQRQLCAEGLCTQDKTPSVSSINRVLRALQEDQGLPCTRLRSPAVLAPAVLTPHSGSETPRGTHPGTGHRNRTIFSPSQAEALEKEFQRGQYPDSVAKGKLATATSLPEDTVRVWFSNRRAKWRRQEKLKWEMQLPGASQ

Assay [10] addresses T2, PAX4 (Homo sapiens, UniProt O43316 9-242).
T2 sequence: T1 sequence with K192R

Assay [11] has as its target T3, PAX4 (Homo sapiens, UniProt O43316 9-242, R200Q).
T3 sequence: T1 sequence with K192Q

In a further assay the target is PITX2 (Homo sapiens, UniProt Q99697 72-157).
The target in assay [12] is T4, PAX4 (Homo sapiens, UniProt O43316 9-242, F177V).
T4 sequence: T1 sequence with F169V, K192R

The target in assay [13] is T5, PAX4 (Homo sapiens, UniProt O43316 9-242, F177Y).
T5 sequence: T1 sequence with F169Y, K192R

In assay [14] the target is T6, PAX4 (Homo sapiens, UniProt O43316 9-242, R227W).
T6 sequence: T1 sequence with K192R, R219W

In assay [15] the target is ALX4 (Homo sapiens, UniProt Q9H161 200-286).
Chain of ALX4 (Homo sapiens, UniProt Q9H161 200-286) (Q9H161 200-286): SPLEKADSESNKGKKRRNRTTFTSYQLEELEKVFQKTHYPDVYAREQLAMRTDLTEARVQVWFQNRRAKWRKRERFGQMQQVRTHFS
Assay [16] deals with PRRX1 (Homo sapiens, UniProt P54821 80-166, F113S).
Chain of PRRX1 (Homo sapiens, UniProt P54821 80-166, F113S) (P54821 80-166 F113S): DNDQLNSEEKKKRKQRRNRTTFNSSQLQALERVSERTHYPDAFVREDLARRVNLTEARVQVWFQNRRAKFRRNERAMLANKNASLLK
The target in assay [17] is ALX4 (Homo sapiens, UniProt Q9H161 200-286, Q225E).
Chain of ALX4 (Homo sapiens, UniProt Q9H161 200-286, Q225E) (Q9H161 200-286 Q225E): as the sequence (Q9H161 200-286) above, with Q26E counted along it
Assay [18] concerns the target ALX1 (Homo sapiens, UniProt Q15699 118-204, L144V).
For assay [19], the target named is ALX3 (Homo sapiens, UniProt O95076 139-225, N203Q).
Chain of ALX3 (Homo sapiens, UniProt O95076 139-225, N203Q) (O95076 139-225 N203Q): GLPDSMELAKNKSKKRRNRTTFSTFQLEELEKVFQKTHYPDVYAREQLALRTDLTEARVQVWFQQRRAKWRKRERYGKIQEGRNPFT
The target in assay [20] is ALX1 (Homo sapiens, UniProt Q15699 118-204, L144R).
Chain of ALX1 (Homo sapiens, UniProt Q15699 118-204, L144R) (Q15699 118-204 L144R): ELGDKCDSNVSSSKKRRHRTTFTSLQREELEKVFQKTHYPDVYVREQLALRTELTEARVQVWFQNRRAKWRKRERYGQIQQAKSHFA
Assay [21] deals with ALX3 (Homo sapiens, UniProt O95076 139-225).
Chain of ALX3 (Homo sapiens, UniProt O95076 139-225) (O95076 139-225): as the sequence (O95076 139-225 N203Q) above, with Q65N counted along it
In assay [22] the target is PROP1 (Homo sapiens, UniProt O75360 56-141).
Chain of PROP1 (Homo sapiens, UniProt O75360 56-141) (O75360 56-141): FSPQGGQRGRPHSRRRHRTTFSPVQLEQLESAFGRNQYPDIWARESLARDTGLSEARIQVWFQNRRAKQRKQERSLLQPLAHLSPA
In assay [23] the target is PROP1 (Homo sapiens, UniProt O75360 56-141, R99H).
Chain of PROP1 (Homo sapiens, UniProt O75360 56-141, R99H) (O75360 56-141 R99H): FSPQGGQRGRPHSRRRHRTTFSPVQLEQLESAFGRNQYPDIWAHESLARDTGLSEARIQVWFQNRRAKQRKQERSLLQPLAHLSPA
The target in assay [24] is ALX3 (Homo sapiens, UniProt O95076 139-225, L168Q).
Chain of ALX3 (Homo sapiens, UniProt O95076 139-225, L168Q) (O95076 139-225 L168Q): as the sequence (O95076 139-225 N203Q) above, with L30Q, Q65N counted along it
Assay [25] has as its target ALX3 (Homo sapiens, UniProt O95076 139-225, L168V).
The target in assay [26] is PROP1 (Homo sapiens, UniProt O75360 56-141, F88S).
Chain of PROP1 (Homo sapiens, UniProt O75360 56-141, F88S) (O75360 56-141 F88S): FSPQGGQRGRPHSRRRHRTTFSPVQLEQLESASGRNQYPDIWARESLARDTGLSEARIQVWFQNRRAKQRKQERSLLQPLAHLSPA
The target in assay [27] is ALX1 (Homo sapiens, UniProt Q15699 118-204).
Chain of ALX1 (Homo sapiens, UniProt Q15699 118-204) (Q15699 118-204): as the sequence (Q15699 118-204 L144R) above, with R27L counted along it
The target in assay [28] is ALX3 (Homo sapiens, UniProt O95076 139-225, N203S).
Chain of ALX3 (Homo sapiens, UniProt O95076 139-225, N203S) (O95076 139-225 N203S): as the sequence (O95076 139-225 N203Q) above, with Q65S counted along it
Assay [29] has as its target PRRX1 (Homo sapiens, UniProt P54821 80-166).
In assay [30] the target is HOXC9 (Homo sapiens, UniProt P31274 178-260, K195R).
Chain of HOXC9 (Homo sapiens, UniProt P31274 178-260, K195R) (P31274 178-260 K195R): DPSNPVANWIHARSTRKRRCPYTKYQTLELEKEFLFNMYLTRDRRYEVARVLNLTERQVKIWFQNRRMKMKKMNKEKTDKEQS
In assay [31] the target is HOXC9 (Homo sapiens, UniProt P31274 178-260).
Chain of HOXC9 (Homo sapiens, UniProt P31274 178-260) (P31274 178-260): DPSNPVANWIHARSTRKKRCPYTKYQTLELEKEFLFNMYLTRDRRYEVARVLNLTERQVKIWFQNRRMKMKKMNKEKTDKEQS
Assay [32] concerns the target HOXC9 (Homo sapiens, UniProt P31274 178-260, R193K).
The target of assay [33] is HOXC9 (Homo sapiens, UniProt P31274 178-260, R222W).
Chain of HOXC9 (Homo sapiens, UniProt P31274 178-260, R222W) (P31274 178-260 R222W): as the sequence (P31274 178-260) above, with R45W counted along it
Assay [34] concerns the target NKX3-2 (Homo sapiens, UniProt P78367 192-278, P234S).
Assay [35] concerns the target NKX3-2 (Homo sapiens, UniProt P78367 192-278).
The target of assay [36] is MSX2 (Homo sapiens, UniProt P35548 130-214, R199I).
Chain of MSX2 (Homo sapiens, UniProt P35548 130-214, R199I) (P35548 130-214 R199I): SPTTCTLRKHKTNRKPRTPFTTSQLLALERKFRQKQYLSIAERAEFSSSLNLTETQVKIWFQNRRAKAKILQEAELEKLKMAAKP
Assay [37] has as its target MSX2 (Homo sapiens, UniProt P35548 130-214).
Assay [38] addresses MSX2 (Homo sapiens, UniProt P35548 130-214, F161Y).

Chain of SHOX (Homo sapiens, UniProt O15266 103-189, R173C) (O15266 103-189 R173C): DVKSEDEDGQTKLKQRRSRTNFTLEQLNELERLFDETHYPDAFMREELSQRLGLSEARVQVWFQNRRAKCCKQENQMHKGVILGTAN
Chain of SHOX (Homo sapiens, UniProt O15266 103-189) (O15266 103-189): as the sequence (O15266 103-189 R173C) above, with C71R counted along it
Chain of HOXA2 (Homo sapiens, UniProt O43364 129-215, R185T) (O43364 129-215 R185T): as the sequence (O43364 129-215 Y150S) above, with S22Y, R57T counted along it
Chain of NKX3-2 (Homo sapiens, UniProt P78367 192-278) (P78367 192-278): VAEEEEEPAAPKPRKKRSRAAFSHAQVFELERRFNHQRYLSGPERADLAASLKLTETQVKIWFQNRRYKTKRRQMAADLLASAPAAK
Chain of PRRX1 (Homo sapiens, UniProt P54821 80-166) (P54821 80-166): as the sequence (P54821 80-166 F113S) above, with S34F counted along it
Chain of MSX2 (Homo sapiens, UniProt P35548 130-214, F161Y) (P35548 130-214 F161Y): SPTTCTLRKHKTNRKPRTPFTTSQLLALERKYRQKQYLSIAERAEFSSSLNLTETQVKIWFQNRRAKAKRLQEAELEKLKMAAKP
Chain of HOXC9 (Homo sapiens, UniProt P31274 178-260, R193K) (P31274 178-260 R193K): as the sequence (P31274 178-260) above, with R16K counted along it
Chain of ALX3 (Homo sapiens, UniProt O95076 139-225, L168V) (O95076 139-225 L168V): as the sequence (O95076 139-225 N203Q) above, with L30V, Q65N counted along it
Chain of NKX3-2 (Homo sapiens, UniProt P78367 192-278, P234S) (P78367 192-278 P234S): as the sequence (P78367 192-278) above, with P43S counted along it
Chain of ALX1 (Homo sapiens, UniProt Q15699 118-204, L144V) (Q15699 118-204 L144V): as the sequence (Q15699 118-204 L144R) above, with R27V counted along it
Chain of MSX2 (Homo sapiens, UniProt P35548 130-214) (P35548 130-214): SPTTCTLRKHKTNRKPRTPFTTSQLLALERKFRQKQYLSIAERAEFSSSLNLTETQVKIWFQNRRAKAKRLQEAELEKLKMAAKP
Chain of HOXA2 (Homo sapiens, UniProt O43364 129-215, R185K) (O43364 129-215 R185K): as the sequence (O43364 129-215 Y150S) above, with S22Y, R57K counted along it

For CCTTGCCC, the binding signal is 7.09 upbm affinity estimate (log intensity, higher = more binding, comparable within an allelic series) in the assay with SHOX [1]; 7.28 upbm affinity estimate (log intensity, higher = more binding, comparable within an allelic series) with HOXA2 [2]; 7.14 upbm affinity estimate (log intensity, higher = more binding, comparable within an allelic series) with SHOX [3]; 10.4 upbm affinity estimate (log intensity, higher = more binding, comparable within an allelic series) with HOXA2 [4]; 10.4 upbm affinity estimate (log intensity, higher = more binding, comparable within an allelic series) in the assay with HOXA2 [5]; 7.27 upbm affinity estimate (log intensity, higher = more binding, comparable within an allelic series) with HOXA2 [6].

For GGCGCGAA, the binding signal is 7.15 upbm affinity estimate (log intensity, higher = more binding, comparable within an allelic series) in the assay with SHOX [1]; 10.1 upbm affinity estimate (log intensity, higher = more binding, comparable within an allelic series) in the assay with HOXC10 [7]; 7.19 upbm affinity estimate (log intensity, higher = more binding, comparable within an allelic series) in the assay with SHOX [3]; 10.1 upbm affinity estimate (log intensity, higher = more binding, comparable within an allelic series) with HOXC10 [8].

Consider CAGCGCAG, for which the binding signal with SHOX [1] is 7.11 upbm affinity estimate (log intensity, higher = more binding, comparable within an allelic series); with PAX4 [9], 9.32 upbm affinity estimate (log intensity, higher = more binding, comparable within an allelic series); with PAX4 [10] it was 9.29 upbm affinity estimate (log intensity, higher = more binding, comparable within an allelic series); with PAX4 [11] it was 9.39 upbm affinity estimate (log intensity, higher = more binding, comparable within an allelic series); with PITX2, 8.17 upbm affinity estimate (log intensity, higher = more binding, comparable within an allelic series); with SHOX [3], 7.22 upbm affinity estimate (log intensity, higher = more binding, comparable within an allelic series). Further, the binding signal with PAX4 [12] was 9.38 upbm affinity estimate (log intensity, higher = more binding, comparable within an allelic series); in the assay with PAX4 [13] it was 9.36 upbm affinity estimate (log intensity, higher = more binding, comparable within an allelic series); in the assay with PAX4 [14] it was 9.48 upbm affinity estimate (log intensity, higher = more binding, comparable within an allelic series).

For CGCCTCCC, the binding signal was 7 upbm affinity estimate (log intensity, higher = more binding, comparable within an allelic series) with SHOX [1]; 9.2 upbm affinity estimate (log intensity, higher = more binding, comparable within an allelic series) with PAX4 [9]; 9.23 upbm affinity estimate (log intensity, higher = more binding, comparable within an allelic series) with PAX4 [10]; 9.17 upbm affinity estimate (log intensity, higher = more binding, comparable within an allelic series) with PAX4 [11]; 6.98 upbm affinity estimate (log intensity, higher = more binding, comparable within an allelic series) with SHOX [3]; 9.03 upbm affinity estimate (log intensity, higher = more binding, comparable within an allelic series) with PAX4 [12]. Further, the binding signal with PAX4 [13] was 9.1 upbm affinity estimate (log intensity, higher = more binding, comparable within an allelic series); in the assay with PAX4 [14], 9.17 upbm affinity estimate (log intensity, higher = more binding, comparable within an allelic series).

As to CTAATTTA, the binding signal with SHOX [1] was 11.5 upbm affinity estimate (log intensity, higher = more binding, comparable within an allelic series); with ALX4 [15], 13.7 upbm affinity estimate (log intensity, higher = more binding, comparable within an allelic series); with PAX4 [9] it was 11.7 upbm affinity estimate (log intensity, higher = more binding, comparable within an allelic series); with PRRX1 [16], 11.1 upbm affinity estimate (log intensity, higher = more binding, comparable within an allelic series); with PAX4 [10], 12.3 upbm affinity estimate (log intensity, higher = more binding, comparable within an allelic series); with ALX4 [17], 12.6 upbm affinity estimate (log intensity, higher = more binding, comparable within an allelic series). The binding signal in the assay with ALX1 [18] was 11.4 upbm affinity estimate (log intensity, higher = more binding, comparable within an allelic series); with ALX3 [19], 8.44 upbm affinity estimate (log intensity, higher = more binding, comparable within an allelic series); with PAX4 [11], 11.9 upbm affinity estimate (log intensity, higher = more binding, comparable within an allelic series); in the assay with SHOX [3], 9.2 upbm affinity estimate (log intensity, higher = more binding, comparable within an allelic series); with ALX1 [20], 11.1 upbm affinity estimate (log intensity, higher = more binding, comparable within an allelic series); with PAX4 [12], 10.6 upbm affinity estimate (log intensity, higher = more binding, comparable within an allelic series). For the same sequence, the binding signal with ALX3 [21] is 12.3 upbm affinity estimate (log intensity, higher = more binding, comparable within an allelic series); with PAX4 [13], 11 upbm affinity estimate (log intensity, higher = more binding, comparable within an allelic series); with PROP1 [22] it was 11 upbm affinity estimate (log intensity, higher = more binding, comparable within an allelic series); with PROP1 [23], 10.8 upbm affinity estimate (log intensity, higher = more binding, comparable within an allelic series); with ALX3 [24], 10.2 upbm affinity estimate (log intensity, higher = more binding, comparable within an allelic series); in the assay with ALX3 [25], 9.6 upbm affinity estimate (log intensity, higher = more binding, comparable within an allelic series). The binding signal with PROP1 [26] is 7.64 upbm affinity estimate (log intensity, higher = more binding, comparable within an allelic series); with PAX4 [14] it was 11 upbm affinity estimate (log intensity, higher = more binding, comparable within an allelic series); in the assay with ALX1 [27], 12.1 upbm affinity estimate (log intensity, higher = more binding, comparable within an allelic series); in the assay with ALX3 [28], 8.54 upbm affinity estimate (log intensity, higher = more binding, comparable within an allelic series); in the assay with PRRX1 [29] it was 13.3 upbm affinity estimate (log intensity, higher = more binding, comparable within an allelic series).

On to CGCAGTGC, for which the binding signal with SHOX [1] is 7.16 upbm affinity estimate (log intensity, higher = more binding, comparable within an allelic series); in the assay with HOXC9 [30] it was 9.74 upbm affinity estimate (log intensity, higher = more binding, comparable within an allelic series); in the assay with HOXC9 [31], 9.67 upbm affinity estimate (log intensity, higher = more binding, comparable within an allelic series); with SHOX [3], 7.23 upbm affinity estimate (log intensity, higher = more binding, comparable within an allelic series); with HOXC9 [32] it was 9.78 upbm affinity estimate (log intensity, higher = more binding, comparable within an allelic series); with HOXC9 [33], 9.73 upbm affinity estimate (log intensity, higher = more binding, comparable within an allelic series).

As to ACGGGGCC, the binding signal in the assay with SHOX [1] is 7.07 upbm affinity estimate (log intensity, higher = more binding, comparable within an allelic series); in the assay with HOXC10 [7] it was 10.1 upbm affinity estimate (log intensity, higher = more binding, comparable within an allelic series); in the assay with SHOX [3], 7.17 upbm affinity estimate (log intensity, higher = more binding, comparable within an allelic series); with HOXC10 [8], 10.1 upbm affinity estimate (log intensity, higher = more binding, comparable within an allelic series); with NKX3-2 [34], 10.8 upbm affinity estimate (log intensity, higher = more binding, comparable within an allelic series); with NKX3-2 [35] it was 10.8 upbm affinity estimate (log intensity, higher = more binding, comparable within an allelic series).

In the case of CAAGCTTG, the binding signal with SHOX [1] was 7.28 upbm affinity estimate (log intensity, higher = more binding, comparable within an allelic series); in the assay with MSX2 [36], 9.71 upbm affinity estimate (log intensity, higher = more binding, comparable within an allelic series); with SHOX [3], 7.33 upbm affinity estimate (log intensity, higher = more binding, comparable within an allelic series); with MSX2 [37], 9.69 upbm affinity estimate (log intensity, higher = more binding, comparable within an allelic series); in the assay with MSX2 [38] it was 9.69 upbm affinity estimate (log intensity, higher = more binding, comparable within an allelic series).

For the origin of these results see publication PMC11006913.
